From PubChem BioAssay (NCI)
About 83,000 compounds went through this panel and 20% of them were active in at least one assay; those are over-represented in the sample as a whole.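 Treatment: one concentration, 48 hours, 96-well format. Scoring: percent growth, with anything below 10 considered active.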 A number with no mark means an inactive call. Calls of active or inactive are those of the source.

Assays:
Experiment in all cases: NCI-60 one-dose screen, 48 h (100 = growth as untreated, 0 = no growth, -100 = all killed)
Details in all cases: 10 µM unless noted
NCI-H23 lung = system: NCI-H23 lung
NCI-H226 lung = system: NCI-H226 lung
NCI-H322M lung = system: NCI-H322M lung
HOP-62 NSCLC = system: HOP-62 NSCLC
NCI-H460 lung = system: NCI-H460 lung
HOP-92 NSCLC = system: HOP-92 NSCLC
NCI-H522 lung = system: NCI-H522 lung
A549/ATCC NSCLC = system: A549/ATCC NSCLC
786-0 renal = system: 786-0 renal
COLO 205 colon = system: COLO 205 colon
DU-145 prostate = system: DU-145 prostate
K-562 leukemia = system: K-562 leukemia
MALME-3M melanoma = system: MALME-3M melanoma
MDA-MB-231 breast = system: MDA-MB-231 breast
RXF 393 renal = system: RXF 393 renal
SF-268 CNS = system: SF-268 CNS
SF-295 CNS = system: SF-295 CNS
SF-539 CNS = system: SF-539 CNS
UACC-257 melanoma = system: UACC-257 melanoma
M14 melanoma = system: M14 melanoma

| SMILES | growth (NCI-H23 lung) | growth (NCI-H226 lung) | growth (NCI-H322M lung) | growth (HOP-62 NSCLC) | growth (NCI-H460 lung) | growth (HOP-92 NSCLC) | growth (NCI-H522 lung) | growth (A549/ATCC NSCLC) | growth (786-0 renal) | growth (COLO 205 colon) | growth (DU-145 prostate) | growth (K-562 leukemia) | growth (MALME-3M melanoma) | growth (MDA-MB-231 breast) | growth (RXF 393 renal) | growth (SF-268 CNS) | growth (SF-295 CNS) | growth (SF-539 CNS) | growth (UACC-257 melanoma) | growth (M14 melanoma) |
| --- | --- | --- | --- | --- | --- | --- | --- | --- | --- | --- | --- | --- | --- | --- | --- | --- | --- | --- | --- | --- |
| COc1ccc(C/C(C)=C(/c2ccc(OCCN3CCCCC3)cc2)c2ccc(OC(=O)NCc3ccccc3)cc2)cc1 | -84.6% (active) | -70% (active) | -81.7% (active) | -89.2% (active) | -90% (active) | -92.7% (active) | -80.9% (active) | -93.4% (active) | -91.6% (active) | -90.4% (active) | -97.2% (active) | -56.3% (active) | -87.3% (active) | -86.9% (active) | -91.4% (active) | -76.6% (active) | -94.8% (active) | -92.5% (active) | -83.2% (active) | -92.3% (active) |
| O=C1c2cccc(NCCN=Cc3cc(O)ccc3O)c2C(=O)c2c(NCCN=Cc3cc(O)ccc3O)cccc21 | -26.1% (active) | 6.91% (active) | -11.3% (active) | -9.1% (active) | -70.8% (active) | -25.5% (active) | -65% (active) | -55.6% (active) | 0.261% (active) | -41.4% (active) | -68.5% (active) | -94.8% (active) | -24.6% (active) | -41% (active) | -34.2% (active) | -34.9% (active) | -23.6% (active) | -8.67% (active) | 57.9% | -4.47% (active) |
| CS(=O)(=O)Nc1cc(-c2ccc3ncnc(Nc4ccc5c(cnn5Cc5ccccn5)c4)c3c2)cnc1Cl | 76.7% | 81.3% | 86.2% | 68.8% | 85.8% | 2.29% (active) | 67.9% | 89.2% | 84.3% | 93.1% | 90% | 92.1% | 39.5% | 71.5% | 72.8% | 51.5% | 91.5% | 69.9% | 88.1% | 75.5% |
| CNc1nc(S(=O)c2ccc(C#N)cc2)nc2ccccc12 (stereo not given) | 78.4% | 81.1% | 99.6% | 98.5% | 85.2% | 75% | 50.3% | 90.1% | 97.5% | 91.6% | 40.6% | 24.9% | 54.8% | 54.8% | 62.9% | 87.8% | 99.5% | 92% | 85.3% | 71.5% |
| COc1cc2c(c(OC)c1OC)C(=O)CC(c1cccc(NC(=O)c3ccc(Br)cc3)c1)O2 (stereo not given) | 51.2% | 49.2% | 72.5% | 47.2% | 57% | 25.7% | 9.27% (active) | 48.6% | 78.1% | 55.5% | 58.7% | 5.9% (active) | 46.6% | 37.3% | 66.3% | 57.6% | 41.8% | 79.1% | 53.1% | 20% |
| O=C(NNC(=O)c1ccc(-n2cc(-c3ccccc3)nn2)cc1)Nc1ccccc1 | 97.6% | 99.6% | 108% | 94.8% | 109% | 98.8% | 108% | 102% | 104% | 111% | 106% | 105% | 113% | 108% | 103% | 90.2% | 101% | 96% | 103% | 97.6% |
| COP(=O)(OC)C(C)(C)CC(=O)CC(C#N)(C#N)C(C#N)C#N | 98.7% | 92.9% | 99.3% | 98.1% | 112% | 55.9% | 101% | 104% | 105% | 107% | 113% | 91.1% | 96.8% | 100% | 97.8% | 98% | 101% | 102% | 103% | 96.2% |
| COC(=O)c1cc(-c2ccc(OC)cc2)[nH]c1N/N=C/c1c(Cl)cccc1Cl | 46.1% | 38.1% | 36.1% | -42.5% (active) | -9.38% (active) | 47.4% | 10.5% | 5.26% (active) | -14% (active) | -23.9% (active) | -26.2% (active) | 0.823% (active) | 24.7% | 7.56% (active) | -44.2% (active) | 13.8% | -28.2% (active) | -38.8% (active) | 14.2% | -59.3% (active) |
| COc1cccc(CNc2ncnc3c2ncn3C2OC(CO)C(O)C2O)c1O (stereo not given) | 7.98% (active) | 31.6% | 11.3% | 1.76% (active) | 45.7% | -32.7% (active) | 8.65% (active) | 23.9% | 7.21% (active) | 24.6% | 0.439% (active) | 6.7% (active) | -1.1% (active) | -46% (active) | -13.3% (active) | 22.8% | -24.5% (active) | -3.39% (active) | 37.6% | 18.5% |
| CCCCC(=O)Nc1ncc(Cc2ccc(Cl)cc2)s1 | 90.3% | 82% | 86.8% | 68.8% | 60.7% | 69.7% | 50.1% | 53.1% | 80.7% | 76.5% | 89% | 37.5% | 81.3% | 62.3% | 56.4% | 79.6% | 74.6% | 73.5% | 80.7% | 61.1% |
| Fc1cc(F)cc(C(c2c[nH]c3ccccc23)c2c[nH]c3ccccc23)c1 | 89.4% | 103% | 86.1% | 91.1% | 97.8% | 89.4% | 75% | 82% | 98% | 97.8% | 105% | 118% | 130% | 86.6% | 115% | 97.6% | 78.6% | 106% | 99.8% | 98% |
| Cc1ccc(/C=N/Nc2nc(Nc3ccccc3)nc(-n3nc(C)cc3C)n2)cc1 | 54.8% | 46.9% | 27% | 73.3% | 6.72% (active) | 60.7% | 15.7% | 26.2% | 44.4% | 30.6% | 40.9% | 37.1% | 80.8% | 51.6% | 55.9% | 44% | -40.7% (active) | 56.5% | 54.2% | 42.9% |
| O=S(=O)(NCCNc1cc(-c2c(-c3cccc(O)c3)nc3sccn23)ccn1)c1ccc(C(F)(F)F)cc1 | 51.9% | 38.1% | 61.5% | 71.8% | 21.1% | 61.9% | 38.1% | 28.6% | 38.6% | 42.6% | 43.1% | 22.8% | 57.8% | 53.2% | 42.1% | 34.9% | 31.2% | 62.3% | 51.8% | 36.9% |
| COC(=O)/C(CCC=C(C)C)=C1\[C@@H](OC(C)=O)C[C@@]2(C)[C@H]1C[C@@H](O)[C@H]1[C@@]3(C)CC[C@H](NCCN)[C@@H](C)[C@@H]3CC[C@@]12C | 88.7% | 83.5% | 83.5% | 93% | 99.6% | 53.1% | 86.9% | 88.9% | 73.5% | 80.3% | 65.4% | -7.67% (active) | 89.4% | 93% | 57.8% | 76.6% | 98.2% | 90.2% | 99.7% | 87% |
